Growth inhibition data for 40 molecules are collected here from PubChem BioAssay (NCI).

The structures appear in SMILES notation. The panel holds about 79,000 compounds, 15% with a hit somewhere; the sample as a whole holds those more often. Unmarked numbers belong to inactive results. Activity calls are given as the source filed them. No stated cut-off is given here; in the data, active means growth inhibition above about 70%; inactive means the rest.

The nature of the first experiment: NCI Yeast Anticancer Drug Screen. Data for the rad50 strain (AID 155).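 Further: 0% = growth of vehicle-only cultures of the same strain.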 The note with it: S. cerevisiae rad50 strain growth inhibition; at 5.0 µM (retest, dose inferred, filed as 0.5); active compounds read high. The method in brief:
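Cells are treated with compound, grown, and their growth is then scored against vehicle-only cultures of the same repair-deficient yeast strain.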
Turning to `CCCCCCCCCCCCCCOC(=O)C(N)Cc1ccc(O)cc1` (stereo not given), the growth inhibition is 7%.
On the same count and under the same terms, then `CN(C)c1ccc(C(O)(Cc2cccc(C#N)c2)c2ccc(N(C)C)cc2)cc1`, with 2%; and `O=C(NNC(=O)c1cccc(C(=O)NNC(=O)c2ccc(Cl)c(Cl)c2)n1)c1ccc(Cl)c(Cl)c1`, with 35%; and `C=C1C(=O)O[C@H]2[C@H](OC(C)=O)[C@@H](C)CCC/C(C)=C/CC[C@@]3(C)O[C@@H]3C[C@@H]12`, with 14%.
In the case of `O=C(c1ccccc1)C1OC1c1ccccc1Cl` (stereo not given), the growth inhibition was 1%.
In the case of `[N-]=[N+]=Nc1ccc(SSCCC(=O)ON2C(=O)CCC2=O)cc1`, the growth inhibition was 24%.
The same measure, in the same setting: in the case of `Cc1cc(N(CCC#N)CCC#N)ccc1/C(N=Nc1cccc([N+](=O)[O-])c1)=N/NC(=O)c1cc(Cl)ccc1O` it was 8%; in that of `CC(C)/C(Cl)=N\OC(=O)Nc1ccc(S(N)(=O)=O)cc1`, 15%.
With `CCCCCCCCCCCCCC(=O)OCC(O)CO` (stereo not given), the growth inhibition is 2%.
Same read-out and setting: then `O=C1C=CC(=O)N1C1CCCCC1`, with 93% (active); and `CCCCCCCCCCCC(=O)OCC1OC(n2cc(F)c(=O)[nH]c2=O)C(N)C(O)C1O` (stereo not given), with 34%.
Take `CN(C)c1ccc(C2C=C(c3ccccc3)Oc3ccccc32)cc1` (stereo not given): the growth inhibition was 97% (active).
In the case of `CS(=O)(=O)OCCN(CCOS(C)(=O)=O)c1ccc(C=Nc2cccc(Cl)c2)cc1`, the growth inhibition is 35%.
Take `O=C1C(=O)N(c2cc(Cl)ccc2Cl)C(=O)C(=O)C1c1nc2ccccc2o1`: the growth inhibition is 4%.
For the molecule `CC1=NC(=Cc2ccc(Cl)cc2)C(=O)N1n1c(-c2ccccc2)nc2ccccc2c1=O`, the growth inhibition is -8%.
As for `C/C(=N/Nc1ccc([N+](=O)[O-])cc1[N+](=O)[O-])C1=CCC(C(C)(C)C)CC1` (stereo not given), the growth inhibition is 7%.
Consider `Cc1ccc(C)c(N2C(=O)C(=O)C(c3nc4ccccc4o3)/C(=N\NC(=O)c3ccccc3O)C2=O)c1` (stereo not given), for which the growth inhibition was 6%.
Still for that read-out and setting: in the case of `O=C(/C=C/C=C/c1ccccc1)c1ccco1` it was -7%; in that of `O=C1CCC(=O)c2c1c(O)c1ccncc1c2O`, 18%.
Turning to `CNC(=O)OC(C)CN1c2ccccc2Sc2ccc(Cl)cc21` (stereo not given), the growth inhibition is 12%.
Still for that read-out and setting: in the case of `c1coc(C2=Nc3cccc4cccc(c34)N2)c1` it was 6%.
For the molecule `CCOC(=O)[C@]12CCC[C@@]1(O)NC(=O)c1cnccc12`, the growth inhibition was 33%.
Still for that read-out and setting: in the case of `Cc1cccc(C)c1N1C(=O)C2Nc3ccccc3SC2C1=O` (stereo not given) it was 7%; in that of `CCc1cccc(C(C)(C)C)c1NC(=S)N/C=C(\c1ccccc1)S(=O)Cc1ccccc1` (stereo not given), 2%; in that of `CC(=O)Nc1ccc(-c2cnc3ccccc3c2)cc1`, 5%.
For the molecule `OCC(CO)C1c2cccc3ccc4cccc1c4c23`, the growth inhibition was 0%.
On the same count and under the same terms, in the case of `O=C1CC(=S)NC(=S)N1` it was -2%; in that of `Cc1c2ccnc(C(N)=O)c2c(C)c2c1[nH]c1ccccc12`, 9%.
Regarding `CCC(=O)Sc1ccccc1C(=O)Nc1ccc(Cl)cc1`, the growth inhibition was 18%.
For the molecule `O=C(O)c1c(Cl)c(Cl)c(Cl)c(Cl)c1-c1c2cc(I)c(=O)c(I)c-2oc2c(I)c(O)c(I)cc12`, the growth inhibition was 75% (active).
The same measure, in the same setting: in the case of `C=C/C=C/CC=C` it was -151%.
On the same count and under the same terms, then `Cc1ccccc1N1CCN(c2c3c(nc4ccccc24)CCCCC3)CC1`, with -4%; and `N/N=C(\N)c1ccc2ccc3cccnc3c2n1`, with 1%; and `CCCCCC(CCCCC)C(=O)O`, with 0%.
With `O=Cc1cc(S(=O)(=O)c2ccc(O)c(C=O)c2)ccc1O`, the growth inhibition is 12%.
The same measure, in the same setting: then `Cc1ccc(C)c(N2C(=O)C(=O)C(c3nc4ccccc4o3)C(=O)C2=O)c1`, with 38%; and `COC(=O)c1cc(C)c2sc3ccccc3c2c1C`, with -13%.
Still for that read-out and setting: in the case of `O=C1NC(=O)N(c2ccc(Cl)c(Cl)c2)C1=O` it was -1%; in that of `Clc1ccc2oc(N3CCCCC3)nc2c1`, 4%; in that of `Cc1ccc(N=NC(C(=O)c2ccccc2)C(=O)c2ccccc2)cc1`, 7%.

Staying with this experiment, now noted: S. cerevisiae rad50 strain growth inhibition; at 50.0 µM (retest, dose inferred, filed as 5.0); active compounds read high.
For `CCCCCCCCCCCCCCOC(=O)C(N)Cc1ccc(O)cc1` (stereo not given), the growth inhibition is 97% (active).
On the same count and under the same terms, then `CN(C)c1ccc(C(O)(Cc2cccc(C#N)c2)c2ccc(N(C)C)cc2)cc1`, with -13%.
The same measure, in the same setting: in the case of `O=C(NNC(=O)c1cccc(C(=O)NNC(=O)c2ccc(Cl)c(Cl)c2)n1)c1ccc(Cl)c(Cl)c1` it was 64%.
`C=C1C(=O)O[C@H]2[C@H](OC(C)=O)[C@@H](C)CCC/C(C)=C/CC[C@@]3(C)O[C@@H]3C[C@@H]12`: the growth inhibition is 99% (active).
On to `O=C(c1ccccc1)C1OC1c1ccccc1Cl` (stereo not given), for which the growth inhibition is 40%.
On to `[N-]=[N+]=Nc1ccc(SSCCC(=O)ON2C(=O)CCC2=O)cc1`, for which the growth inhibition was 97% (active).
The same measure, in the same setting: in the case of `Cc1cc(N(CCC#N)CCC#N)ccc1/C(N=Nc1cccc([N+](=O)[O-])c1)=N/NC(=O)c1cc(Cl)ccc1O` it was 47%.
The same measure, in the same setting: then `CC(C)/C(Cl)=N\OC(=O)Nc1ccc(S(N)(=O)=O)cc1`, with 30%.
`CCCCCCCCCCCCCC(=O)OCC(O)CO` (stereo not given): the growth inhibition is 2%.
For the molecule `O=C1C=CC(=O)N1C1CCCCC1`, the growth inhibition was 99% (active).
The same measure, in the same setting: then `CCCCCCCCCCCC(=O)OCC1OC(n2cc(F)c(=O)[nH]c2=O)C(N)C(O)C1O` (stereo not given), with 34%; and `CN(C)c1ccc(C2C=C(c3ccccc3)Oc3ccccc32)cc1` (stereo not given), with 96% (active).
Take `CS(=O)(=O)OCCN(CCOS(C)(=O)=O)c1ccc(C=Nc2cccc(Cl)c2)cc1`: the growth inhibition was 90% (active).
On the same count and under the same terms, in the case of `O=C1C(=O)N(c2cc(Cl)ccc2Cl)C(=O)C(=O)C1c1nc2ccccc2o1` it was 4%; in that of `CC1=NC(=Cc2ccc(Cl)cc2)C(=O)N1n1c(-c2ccccc2)nc2ccccc2c1=O`, 59%.
Take `C/C(=N/Nc1ccc([N+](=O)[O-])cc1[N+](=O)[O-])C1=CCC(C(C)(C)C)CC1` (stereo not given): the growth inhibition was 2%.
Still for that read-out and setting: then `Cc1ccc(C)c(N2C(=O)C(=O)C(c3nc4ccccc4o3)/C(=N\NC(=O)c3ccccc3O)C2=O)c1` (stereo not given), with 21%; and `O=C(/C=C/C=C/c1ccccc1)c1ccco1`, with -16%; and `O=C1CCC(=O)c2c1c(O)c1ccncc1c2O`, with 99% (active).
Take `CNC(=O)OC(C)CN1c2ccccc2Sc2ccc(Cl)cc21` (stereo not given): the growth inhibition was 97% (active).
On the same count and under the same terms, then `c1coc(C2=Nc3cccc4cccc(c34)N2)c1`, with 84% (active); and `CCOC(=O)[C@]12CCC[C@@]1(O)NC(=O)c1cnccc12`, with 99% (active); and `Cc1cccc(C)c1N1C(=O)C2Nc3ccccc3SC2C1=O` (stereo not given), with 93% (active).
Still for that read-out and setting: then `CCc1cccc(C(C)(C)C)c1NC(=S)N/C=C(\c1ccccc1)S(=O)Cc1ccccc1` (stereo not given), with 77% (active); and `CC(=O)Nc1ccc(-c2cnc3ccccc3c2)cc1`, with 29%; and `OCC(CO)C1c2cccc3ccc4cccc1c4c23`, with 30%.
Turning to `O=C1CC(=S)NC(=S)N1`, the growth inhibition was -6%.
As to `Cc1c2ccnc(C(N)=O)c2c(C)c2c1[nH]c1ccccc12`, the growth inhibition was 90% (active).
Same read-out and setting: in the case of `CCC(=O)Sc1ccccc1C(=O)Nc1ccc(Cl)cc1` it was 43%; in that of `O=C(O)c1c(Cl)c(Cl)c(Cl)c(Cl)c1-c1c2cc(I)c(=O)c(I)c-2oc2c(I)c(O)c(I)cc12`, 98% (active).
Same read-out and setting: in the case of `C=C/C=C/CC=C` it was 38%.
For the molecule `Cc1ccccc1N1CCN(c2c3c(nc4ccccc24)CCCCC3)CC1`, the growth inhibition is 94% (active).
Regarding `N/N=C(\N)c1ccc2ccc3cccnc3c2n1`, the growth inhibition was 73% (active).
On to `CCCCCC(CCCCC)C(=O)O`, for which the growth inhibition is 63%.
Still for that read-out and setting: then `O=Cc1cc(S(=O)(=O)c2ccc(O)c(C=O)c2)ccc1O`, with 22%.
On the same count and under the same terms, then `Cc1ccc(C)c(N2C(=O)C(=O)C(c3nc4ccccc4o3)C(=O)C2=O)c1`, with 98% (active); and `COC(=O)c1cc(C)c2sc3ccccc3c2c1C`, with 29%; and `O=C1NC(=O)N(c2ccc(Cl)c(Cl)c2)C1=O`, with 8%.
Regarding `Clc1ccc2oc(N3CCCCC3)nc2c1`, the growth inhibition is 7%.
Still for that read-out and setting: in the case of `Cc1ccc(N=NC(C(=O)c2ccccc2)C(=O)c2ccccc2)cc1` it was 94% (active).
